The campaign covered roughly 310,000 compounds. About 3,900 (1.3%) were called active.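 The calls were made as follows: active = calcium-response B-score plate-corrected more than 3 library SD below zero, starting fluorescence within 5 deviations, no agonist response on first addition; inactive = the rest.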 Shown is part of a subset that was picked to be rich in actives.

Chain of Mas-related G-protein coupled receptor member X1 (Homo sapiens) (Q96LB2 whole entry, looked up): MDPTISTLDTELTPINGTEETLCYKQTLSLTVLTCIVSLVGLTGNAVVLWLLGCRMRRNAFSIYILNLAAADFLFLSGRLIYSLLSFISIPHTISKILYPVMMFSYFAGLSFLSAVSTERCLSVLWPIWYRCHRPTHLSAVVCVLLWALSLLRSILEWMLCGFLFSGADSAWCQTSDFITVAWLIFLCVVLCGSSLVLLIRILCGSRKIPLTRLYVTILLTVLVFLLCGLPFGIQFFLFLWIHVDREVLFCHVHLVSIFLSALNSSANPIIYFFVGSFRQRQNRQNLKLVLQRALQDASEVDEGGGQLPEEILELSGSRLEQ

The assay has as its target Mas-related G-protein coupled receptor member X1 (Homo sapiens) (UniProt Q96LB2). Briefly: antagonists of human MrgX1 receptor, primary screen, HEK293 cells, Fluo-4 calcium flux (AID 588676).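 As to B-score: peak minus trough fluorescence over baseline after final BAM8-22 challenge near maximal dose.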 The following applies: Fluo-4, BAM8-22 antagonism, at 10 µM; stronger effect = lower value.
As to `COC(=O)C1=C(c2cc3ccccc3o2)C[C@@H]2CC[C@H]1N2C(=O)NC1CCCCC1`, the B-score result is “inactive”. The value for `CCCCCn1c(=O)c(C(=O)NCc2ccccc2)c(O)c2ccccc21` was -6.52 (active). The same measure for `COc1ccc(NC(=O)N2CCC3(CC2)OCCO3)c(OC)c1`: “inactive”.

For the compound `COc1ccc(-c2nc(CS(=O)CC(=O)N3CCC4(CC3)OCCO4)c(C)o2)cc1` (stereo not given), the B-score result was “inactive”. The value for `CCOC(=O)C(O)(c1ccc(N=Cc2ccccc2O)c(C)c1)C(F)(F)F` (stereo not given) was “inactive”. The value for `O=C(CN1CCCCC1)Nc1ccc(Br)cc1C(=O)c1ccccc1Cl` was “inactive”; that for `CNCC(O)c1cc(F)c(OCc2ccccc2)c(OCc2ccccc2)c1F` (stereo not given) was “inactive”. For the compound `CCOC(=O)C1=C(C)OC(N)=C(C(=O)OC)C12C(=O)Nc1ccc(Br)cc12` (stereo not given), the B-score entry is “inactive”. The same measure for `COc1ccc(S(=O)(=O)NCc2ccc(C(=O)N3CCC4(CC3)OCCO4)cc2)cc1`: -6.08 (active); for `Cc1cccc(NC(=O)N2CC3CC(C2)c2cccc(=O)n2C3)c1` (stereo not given): “inactive”; for `CN1CCN(C(=S)SCC(=O)Nc2ccc(Cl)cc2C(=O)c2ccccc2)CC1`: “inactive”. The same measure for `CCCCCCCCCCCCn1ccc(=N)cc1`: -5.32 (active); for `COc1ccccc1C1=NCc2nnc(CSC)n2-c2ccc(Cl)cc21`: “inactive”.

With `COc1ccccc1N1CCN(C(CNC(=O)Oc2ccccc2)c2cccnc2)CC1` (stereo not given), the B-score result is “inactive”.

Consider `CCCCCn1c(=O)c(C(=O)NCc2ccccn2)c(O)c2ccccc21`, for which the B-score result is “inactive”. The value for `CCOC(=O)C1SC2(C(F)(F)C(F)F)CC1(O)c1c(c(OC)c3occc3c1OC)O2` (stereo not given) was “inactive”; that for `Cc1ccc(-n2c(O)c(C=NCC3CCCO3)c(=O)[nH]c2=O)c(C)c1` (stereo not given) was “inactive”. The value for `CCCCn1c(=O)c(C(=O)Nc2ccccc2Cl)c(O)c2ccccc21` was “inactive”; that for `O=C(CCN1CCCCC1)NCC(=O)Nc1ccc(Br)cc1C(=O)c1ccccc1` was -5.59 (active); that for `CC(C)c1ccc(OCC(=O)N2CCN(C)CC2)c(Br)c1` was “inactive”.

Values taken from PubChem BioAssay AID588676 (Johns Hopkins Ion Channel Center, 2011).
